Experimental data taken from ChEMBL document CHEMBL3988442, “University of Dundee, Small-Polar-MMV Screening Library” (2021).
Screen size: about 67,000 compounds; about 300 (0.45%) showed an effect of 50% or more. Many of the other results were omitted from the sample, so strong results are more common in it than they were.

Target: Polyketide synthase Pks13 (Mycobacterium tuberculosis (strain ATCC 25618 / H37Rv)) (UniProt I6X8D2)
Assay: Mycobacterium tuberculosis Polyketide synthase 13 Thioesterase (PKS13)
Format: functional
Set-up: scale not given: in the data most compounds retested in dose-response had high values
Conditions: 30 µM

Polyketide synthase Pks13 (Mycobacterium tuberculosis (strain ATCC 25618 / H37Rv)), sequence (I6X8D2 whole entry): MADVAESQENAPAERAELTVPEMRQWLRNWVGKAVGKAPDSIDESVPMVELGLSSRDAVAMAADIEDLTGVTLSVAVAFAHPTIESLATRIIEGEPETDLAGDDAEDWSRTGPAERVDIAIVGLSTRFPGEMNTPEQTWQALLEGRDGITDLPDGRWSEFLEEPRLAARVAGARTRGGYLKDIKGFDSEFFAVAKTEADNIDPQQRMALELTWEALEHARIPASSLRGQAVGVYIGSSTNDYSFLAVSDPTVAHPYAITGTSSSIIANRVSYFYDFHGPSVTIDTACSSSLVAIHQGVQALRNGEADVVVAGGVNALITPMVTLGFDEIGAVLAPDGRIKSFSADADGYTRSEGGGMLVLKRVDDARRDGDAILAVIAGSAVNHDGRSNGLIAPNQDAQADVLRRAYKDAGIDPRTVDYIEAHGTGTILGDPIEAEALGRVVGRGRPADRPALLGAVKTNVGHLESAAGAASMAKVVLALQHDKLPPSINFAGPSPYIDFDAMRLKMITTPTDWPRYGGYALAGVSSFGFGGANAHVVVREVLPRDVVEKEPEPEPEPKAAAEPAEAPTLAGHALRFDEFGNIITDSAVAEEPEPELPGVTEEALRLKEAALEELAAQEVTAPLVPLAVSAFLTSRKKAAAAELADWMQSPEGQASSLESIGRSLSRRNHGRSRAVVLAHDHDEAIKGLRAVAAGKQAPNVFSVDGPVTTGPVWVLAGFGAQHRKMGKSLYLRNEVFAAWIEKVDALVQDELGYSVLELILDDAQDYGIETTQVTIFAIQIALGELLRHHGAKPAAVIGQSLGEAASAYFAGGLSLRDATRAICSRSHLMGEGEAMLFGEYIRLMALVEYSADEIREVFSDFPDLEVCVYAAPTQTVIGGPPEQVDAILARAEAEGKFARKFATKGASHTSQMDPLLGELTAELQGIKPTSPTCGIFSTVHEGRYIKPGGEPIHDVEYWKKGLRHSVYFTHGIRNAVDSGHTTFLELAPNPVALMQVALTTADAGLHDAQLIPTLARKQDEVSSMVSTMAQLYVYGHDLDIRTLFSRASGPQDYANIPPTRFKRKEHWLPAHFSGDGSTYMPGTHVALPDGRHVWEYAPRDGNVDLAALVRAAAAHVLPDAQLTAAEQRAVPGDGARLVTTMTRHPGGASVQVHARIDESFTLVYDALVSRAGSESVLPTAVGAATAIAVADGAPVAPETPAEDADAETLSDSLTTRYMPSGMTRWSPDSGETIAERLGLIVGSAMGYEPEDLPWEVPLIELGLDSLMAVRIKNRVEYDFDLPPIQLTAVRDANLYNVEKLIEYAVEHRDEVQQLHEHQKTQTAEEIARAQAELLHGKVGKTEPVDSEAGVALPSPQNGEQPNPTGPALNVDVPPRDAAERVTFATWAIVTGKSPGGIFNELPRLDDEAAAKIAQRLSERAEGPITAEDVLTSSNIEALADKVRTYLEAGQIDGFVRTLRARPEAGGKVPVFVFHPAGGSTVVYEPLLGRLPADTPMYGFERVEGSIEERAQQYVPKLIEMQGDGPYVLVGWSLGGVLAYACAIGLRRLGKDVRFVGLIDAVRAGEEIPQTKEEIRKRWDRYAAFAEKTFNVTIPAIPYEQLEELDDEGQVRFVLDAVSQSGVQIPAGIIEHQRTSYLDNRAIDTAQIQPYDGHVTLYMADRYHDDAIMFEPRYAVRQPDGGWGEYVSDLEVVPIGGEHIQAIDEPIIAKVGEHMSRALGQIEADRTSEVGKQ

Point of comparison: CCN(CC)C(=O)c1ccc(CNc2cncc(-n3cccn3)n2)cc1, Percent Effect -7.79%. Against it:
- CN1CCS(=O)(=O)[C@@H]2CCN(C(=O)c3ccccc3)CC[C@@H]21 — lower, -9.08%
- Cc1cc(C)n(-c2cncc(NCCNC(=O)c3cccnc3)n2)n1 — higher, 2.44%
- Cc1cc(C)n(-c2cncc(NCCNC(=O)C(C)C)n2)n1 — higher, 35.4%
- Cc1cc(C)n(-c2cncc(NCCNS(C)(=O)=O)n2)n1 — higher, 59.2%
- Cc1cc(C)n(-c2cncc(NCCNC(=O)CC3CCCC3)n2)n1 — lower, -10.3%
- Cc1cc(C)n(-c2cncc(NCCNC(=O)C(C)(C)C)n2)n1 — higher, 27%
- Cc1cc(C)n(-c2cncc(NCCC(=O)NC(C)C)n2)n1 — higher, 62.4%
- CCN(CC)C(=O)CCNc1cncc(-n2nc(C)cc2C)n1 — higher, 10.2%
- CCCNC(=O)CCNc1cncc(-n2nc(C)cc2C)n1 — higher, 52%
- Cc1cc(C)n(-c2cncc(NCCNC(=O)C3CCCC3)n2)n1 — higher, 40.3%
- O=C(CC1CCCC1)N1C[C@H](OCc2ccncc2)[C@H]2OCCC[C@H]21 — higher, -0.106%
- COCCN1CC[C@H]2CN(c3cc(OC)ncn3)C[C@@H]2C1=O — higher, 25.2%
- CS(=O)(=O)CC(=O)N1C[C@H]2CCC[C@@]2(COCc2ccncc2)C1 — lower, -8.5%
- CCC(CC)CN1C[C@@H]2OCCN(Cc3cnn(C)c3)[C@@H]2C1 — higher, -3.42%
- CCN1C[C@H]2CCN(C(=O)Nc3ccccc3C)CC[C@H]2S1(=O)=O — lower, -46.2%
- CCc1nc(C)c(C(=O)N2C[C@H]3CC[C@@H]2CN(S(=O)(=O)N(C)C)C3)s1 — lower, -18.5%
- Cc1noc(C)c1CN1C[C@@H]2CN(C(=O)c3cnccn3)C[C@@H]2C1 — lower, -42.1%
- O=C(O)[C@]12CCCN(Cc3nccs3)[C@@H]1CCN(c1cnccn1)C2 — lower, -14.4%
- COCCN1CCCC2(CCN(c3nccc4ccccc34)C2)C1=O (centres undefined) — higher, 10.3%
- COCCN1CCCC2(CCN(c3ncnc(C)c3C)C2)C1=O (centres undefined) — higher, 6.43%
- COCCN1CCCC2(CCN(c3nccnc3N(C)C)C2)C1=O (centres undefined) — higher, 60.4%
- Fc1cnc(N2C[C@@H](OCC3CCOCC3)[C@H]3OCCC[C@H]32)nc1 — lower, -17.1%
- CN(C)C[C@H]1OC[C@@H]2CCN(C(=O)NCc3cccc(F)c3)C[C@@H]21 — lower, -18.3%
- O[C@]12CCNC[C@H]1CN(c1ccnc3ccccc13)CC2 — lower, -11.7%
- Cc1ccc(C(=O)N2C[C@H](OCc3cccnc3)[C@H]3COC[C@H]32)cn1 — lower, -11.8%
- COc1ccc2nc(C3CC3)cc(C(=O)NCC(=O)N(C)C)c2c1 — lower, -13.4%
- COc1ccc2nc(C3CC3)cc(C(=O)NCc3noc(C)n3)c2c1 — higher, 83.5%
- COc1ccc2nc(C3CC3)cc(C(=O)NCc3ncnn3C)c2c1 — higher, -6.17%
- Cc1cnc(N2CC[C@H]3[C@@H]2CCC(=O)N3c2ccccc2)nc1 — lower, -48.4%
- O=C(CC1CC1)N1C[C@H]2CN(CC3CC3)C(=O)[C@H]2C1 — lower, -22.1%
- O=C(CCn1cncn1)N1C[C@H]2CC[C@@H]1CN(Cc1ccncc1)C2 — higher, 0.614%
- CCCOc1ccc(CNc2cncc(-n3cccn3)n2)cc1 — higher, 34.6%
- Cc1cccc(CNc2cncc(-n3cccn3)n2)c1 — lower, -60.2%
- COC(=O)Nc1ccc(CNc2cncc(-n3cccn3)n2)cc1 — higher, 25.1%
- NS(=O)(=O)Cc1ccc(CNc2cncc(-n3cccn3)n2)cc1 — higher, 133%
- CN(C)c1ccc(CNc2cncc(-n3cccn3)n2)cc1 — higher, 27.6%
- CNC(=O)COc1ccc(CNc2cncc(-n3cccn3)n2)cc1 — higher, 70.7%
- CC(C)OCc1ccc(CNc2cncc(-n3cccn3)n2)cc1 — higher, 16.5%
- COCc1ccc(CNc2cncc(-n3cccn3)n2)cc1 — higher, 52.2%
- CCOCCOCc1cccc(CNc2cncc(-n3cccn3)n2)c1 — higher, 53.8%
- CCOCc1ccc(CNc2cncc(-n3cccn3)n2)cc1 — lower, -10.5%
- CCOc1cccc(CNc2cncc(-n3cccn3)n2)c1 — lower, -63.1%
- Cc1nc[nH]c1CN1CCN(C(=O)c2cccs2)[C@H]2CS(=O)(=O)C[C@H]21 — higher, -7.55%
- COCCN1C[C@H]2CC[C@@H]1CN(CC(=O)Nc1ccn(C)n1)C2 — lower, -11.6%
- O=C(c1cnccn1)N1CCN2C[C@H](Oc3cccc(F)c3)C[C@H]2C1 — lower, -42.7%
- O=C(Cc1cccc(F)c1)N1CCN2C[C@H](Oc3cncnc3)C[C@H]2C1 — higher, -1.46%
- O=C(C1CC1)N1CCN2C[C@@H](CO)[C@H](c3ccccc3)[C@H]2C1 — higher, 2.09%
- Cc1nnc([C@H]2CC[C@@H]3[C@@H](CCN3CC3CCOCC3)O2)o1 — lower, -25.5%
- CN(C)C(=O)CO[C@@H]1CC[C@H]2[C@H]1OCCN2c1ncc(F)cn1 — higher, -1.97%
- COCCN1C(=O)C[C@H]2[C@H]1CCN2Cc1cccc(C#N)c1 — lower, -24.2%
- Cc1ccc2nc(C(=O)N(C)[C@@H]3CC[C@@H](N4CCCC4)[C@@H]3O)cn2c1 — higher, 61.6%
- CO[C@@H]1CC[C@@H](N(C)C(=O)c2cn3cc(C)ccc3n2)[C@H]1O — higher, -0.591%
- CO[C@@H]1CCC[C@@H](N(C)C(=O)c2cn3cc(C)ccc3n2)[C@H]1O — higher, -3.51%
- CC(C)=CCN1C[C@H]2CC[C@@H]1CN(S(=O)(=O)c1cccnc1)C2 — higher, 7.63%
- CCN1CC[C@@]2(C(=O)N3CCOCC3)CCN(C(=O)NC)CC[C@@H]12 — lower, -31.8%
- CC(C)NC(=O)NC(C)c1nc(-c2ccccc2)cs1 (centres undefined) — higher, 0.666%
- CC(NC(=O)NC1CC1)c1nc(-c2ccccc2)cs1 (centres undefined) — higher, -2.19%
- CC(NC(=O)NCC(C)(C)C(N)=O)c1nc(-c2ccccc2)cs1 (centres undefined) — higher, 55.9%
- CNC(=O)c1cc2c(nc1NCC1CC1)CCN(S(=O)(=O)C1CC1)CC2 — lower, -32.9%
- CCS(=O)(=O)N1CCc2cc(C(=O)NC)c(NCC(C)C)nc2CC1 — lower, -68.6%
- CNC(=O)c1cc2c(nc1NCC(C)C)CCN(CC1CC1)CC2 — higher, 51.6%
- CNC(=O)c1cc2c(nc1NCC(C)C)CCN(S(C)(=O)=O)CC2 — higher, 51%
- CNC(=O)c1cc2c(nc1NCC(C)C)CCN(S(=O)(=O)C1CC1)CC2 — lower, -13.9%
- CNC(=O)c1cc2c(nc1NCC(C)C)CCN(c1ccncn1)CC2 — higher, 94.4%
- CNC(=O)c1cc2c(nc1NCC1CC1)CCN(CC1CC1)CC2 — higher, 42.7%
- CNC(=O)c1cc2c(nc1NCC1CC1)CCN(c1ccncn1)CC2 — lower, -246%
- CNC(=O)c1cc2c(nc1NCC(C)C)CCN(c1ncccn1)CC2 — higher, 16.7%
- CNC(=O)c1cc2c(nc1NCC(C)C)CCN(C)CC2 — higher, 49.9%
- CNC(=O)c1cc2c(nc1NCC1CC1)CCN(S(C)(=O)=O)CC2 — higher, 55.9%
- CCS(=O)(=O)N1CCc2cc(C(=O)NC)c(NCC3CC3)nc2CC1 — higher, 23.6%
- O=C(NC1CC1)[C@@H]1CCO[C@@H]2CCN(C3CCOCC3)C[C@H]21 — lower, -9.37%
- Cc1noc(C)c1CN1C[C@@H]2CCCO[C@@H]2[C@H](NS(C)(=O)=O)C1 — lower, -27.6%
- O=C([C@@H]1COC[C@H]2CN(CC3CCCC3)C[C@H]21)N1CCOCC1 — lower, -31.7%
- CO[C@@H]1CCN(c2ncc(F)cn2)[C@@H]2CN(CC3CC3)C[C@@H]21 — lower, -32.1%
- CC(C)N1CCO[C@H]2CN(C(=O)c3ccsc3)C[C@H]21 — lower, -16%
- Cc1cc(CN2CCN(C(=O)C(C)C)[C@@H]3CS(=O)(=O)C[C@@H]32)ccc1F — higher, -6.06%
- CNC(=O)c1cc2c(nc1NCC1CC1)CCN(c1ncccn1)CC2 — higher, 9.04%
- CN(C)C(=O)c1cc2c(nc1NCC1CC1)CCNCC2 — lower, -20.1%
- CNC(=O)c1cc2c(nc1NCC1CC1)CCNCC2 — higher, 81.7%
- O=C1[C@@H]2CCN(Cc3ccoc3)C[C@@H]2OCCN1c1cccnc1 — higher, -7.12%
- Cc1noc([C@H]2C[C@H]3CN(C(=O)Cc4ccsc4)CC[C@H]3O2)n1 — lower, -10.9%
- O=C(CC1CC1)N[C@@H]1CN(Cc2nccs2)C[C@@H]2CCCO[C@@H]21 — lower, -33.5%
- Cc1nc(COC[C@@H]2CC[C@H]3[C@H](CCN3c3ncccn3)O2)cs1 — lower, -28.4%
- FC(F)(F)c1cc(C2CCN(c3cnccn3)CC2)n2ccnc2n1 — higher, 18.1%
- CC(=O)N1CCC(c2cc(C(F)(F)F)n3ccnc3n2)CC1 — higher, 41.8%
- CC(=O)N1CCC(c2cc(C(F)(F)F)nc3nccn23)CC1 — higher, 57.5%
- COCC(=O)N1CCC(c2cc(C(F)(F)F)n3ccnc3n2)CC1 — higher, 61.5%
- CN1CCC(c2cc(C(F)(F)F)n3ccnc3n2)CC1 — lower, -20.7%
- CC(C)N1CCCC(c2cc(C(F)(F)F)nc3nccn23)C1 (centres undefined) — higher, 24.5%
- c1cc(CN2CCO[C@H]3[C@H](OCCN4CCCC4)CC[C@@H]32)ccn1 — lower, -11.4%
- CC1=N[C@@]2(CC[C@@H]3CN(CC(=O)N(C)C)C[C@@H]32)C(=O)N1CC(C)C — higher, -5.03%
- COCCCN1C(=O)CC[C@H]2CN(Cc3cc4ccccc4o3)CC[C@H]21 — higher, -4.88%
- COCCN1CCO[C@@H]2CN(Cc3ccc(C)s3)C[C@@H]2C1 — lower, -27.7%
- CN(C)C(=O)CN1C[C@@H]2CC[C@H](C1)N(Cc1ccccc1C#N)C2 — higher, 6.99%
- COc1ccc2[nH]cc(-c3ccnc(NC4CCCC4)n3)c2c1 — higher, 18.6%
- COc1ccc2[nH]cc(-c3ccnc(N4CCC(C)CC4)n3)c2c1 — higher, 71.9%
- CN1CCCN(c2nccc(-c3c[nH]c4ccc(Br)cc34)n2)CC1 — higher, -2.62%
- O=C(COC1CCCC1)N1C[C@@H]2COC[C@]2(COc2cccnc2)C1 — lower, -18%
- COc1ccccc1CN1CCCC(Cc2nccnc2N)C1 (centres undefined) — higher, -2.41%
- Nc1nccnc1CC1CCCN(Cc2c[nH]c3ccccc23)C1 (centres undefined) — higher, 15.3%
- Nc1nccnc1CC1CCCN(Cc2ccnc3ccccc23)C1 (centres undefined) — higher, 126%
- CCN1C[C@H]2CCN(C(=O)NC3CCCC3)CC[C@H]2S1(=O)=O — lower, -17.8%
- CC(=O)N1[C@H](Cn2cncn2)C[C@@H]2CN(C(=O)NC3CC3)CC[C@@H]21 — higher, 12.2%
- O=C(Nc1cnccn1)[C@H]1CO[C@H]2CCN(c3ncc(F)cn3)C[C@H]2C1 — lower, -40.3%
- COCCN1C(=O)[C@]2(CC[C@@H]3CN(Cc4ccccc4F)C[C@@H]32)N=C1C — lower, -17.4%
- Cc1csc2ncc(-c3ccnc(N4CCN(C)CC4)n3)c(=O)n12 — lower, -27.4%
- Cc1csc2ncc(-c3ccnc(N4CCCN(C)CC4)n3)c(=O)n12 — higher, 37.9%
- Cc1csc2ncc(-c3ccnc(N4CCCC4)n3)c(=O)n12 — higher, 137%
